A short description of assay [1]: qHTS Assay for Identifying Gametocytocidal Compounds (AID 743244). Also: potency is read from the fitted curve at half-maximal effect.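 As to max response: % is scaled to controls: 0 for no effect and ±100 for the full control effect; actives lower the fluorescent signal which means gametocytes are killed.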 As to conditions: P. falciparum 3D7 stage III-V gametocytes, alamarBlue, 72 h; max response: stronger effect = lower value. In outline: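 P. falciparum 3D7 stage III–V gametocytes (20,000 cells/well) were exposed to compounds for 72 h at 37 °C, 5% CO2. AlamarBlue was then added for 24 h; decreased resorufin fluorescence (Ex 525/Em 598 nm) indicated loss of viability.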
A general note: qHTS replaces the single test concentration by a dilution series.

Assay [2] is described as follows: qHTS assay to identify small molecule inhibitors of chordoma cells - UCH-1 (AID 1259355). Also: nearly all actives have a fitted effect of over 55% in size. Also: potency is read from the fitted curve at half-maximal effect. In outline: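 800 cells/well, overnight attach; compounds pinned at 15 concs, then auranofin/camptothecin/doxorubicin/rubitecan/topotecan combo added; 48hr 37 C, 5% CO2; CellTiter-Glo, 30min RT, luminescence.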
Assay [3] can be described thus: qHTS profiling for inhibitors of Plasmodium falciparum (3D7) proliferation (AID 743322).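 Also: infected erythrocytes exposed to compound for 72 h before lysis; 100% = DMSO vehicle wells and 0% = 0.29 µM artemisinin.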 As to conditions: P. falciparum 3D7 proliferation; at 28.7 µM (top of the series). In outline:
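Parasite DNA was quantified by SYBR Green I fluorescence (ex 485, em 535 nm) after overnight lysis in saponin/Triton buffer at room temperature. Cultures at 0.3% parasitemia and 2.5% hematocrit were first exposed to compound for 72 h at 37 C; signals were normalised to artemisinin (0.29 uM) and vehicle wells.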

Assay [4] in a line: qHTS profiling for inhibitors of Plasmodium falciparum (DD2) proliferation (AID 743323; call rule not given here). As to conditions: lower = more inhibition; at 28.7 µM (top of the series). In outline: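 Parasite proliferation measured via DNA-dye fluorescence, as uninfected erythrocytes lack DNA. Cultures at 0.3% parasitemia and 2.5% hematocrit incubated 72 h with compound; signal scaled between vehicle and 0.29 uM artemisinin wells.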

A short description of assay [5]: qHTS profiling for inhibitors of Plasmodium falciparum (HB3) proliferation (AID 743324).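 Also: 100% = DMSO vehicle wells and 0% = artemisinin-treated control wells.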 Conditions: Plasmodium falciparum HB3 blood-stage proliferation; at 28.7 µM (top of the series). In outline: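 SYBR Green fluorescence (485 ex/535 em) of lysed cultures, incubated overnight at room temperature in the dark, quantifies parasite DNA. Infected erythrocytes at 0.3% parasitemia and 2.5% hematocrit were exposed 72 h; values normalized to DMSO and 0.29 uM artemisinin controls.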

Assay [6] in a line: qHTS assay for small molecule agonists of the antioxidant response element (ARE) signaling pathway measured by Nrf2-dependant transcriptional activity (AID 720636; active = well fitted curve in the direction sought with a large enough effect in the repeat runs; an effect the other way counts as inactive or inconclusive; also: potency is read from the fitted curve at half-maximal effect). In outline: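 Cells: ARE-luc HepG2 with Nrf2-responsive luciferase. Medium contained 1% dialyzed FBS. Compound exposure lasted 16 hr at 37 C and 5% CO2, followed by ONE-Glo luciferase detection.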
Assay [7] is described as follows: qHTS assay for small molecule antagonists of the retinoid-related orphan receptor gamma (ROR-gamma) signaling pathway - cell viability counter screen (AID 720652; active = well fitted curve in the direction sought with a large enough effect in the repeat runs; an effect the other way counts as inactive or inconclusive;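 also: compound exposure lasted 16 hr before ATP read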; also: potency is read from the fitted curve at half-maximal effect). In outline:
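CHO RORE-LUC/TET-ROR line, 1,000 cells/well, 37 C 5% CO2 5 hr; cpd or DMSO + doxycycline induction, 16 hr. CellTiter-Glo, 30 min RT, luminescence = ATP content.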

Assay [8] is described as follows: qHTS assay for small molecule agonists of the antioxidant response element (ARE) signaling pathway measured by Nrf2-dependant transcriptional activity - cell viability counter screen (AID 720653; active = well fitted curve in the direction sought with a large enough effect in the repeat runs; an effect the other way counts as inactive or inconclusive; also: % is scaled to controls: 0 for no effect and ±100 for the full control effect). As to conditions: ARE-bla HepG2 viability, CellTiter-Glo ATP luminescence, 16 h; max response: stronger effect = lower value. In outline:
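Cytotoxicity counter screen: intracellular ATP quantified by CellTiter-Glo luminescence in the same ARE-bla HepG2 plates, after 16 h compound exposure and a 2 h beta-lactamase substrate step.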

Assay [9] in a line: qHTS assay for cell viability of HEK293 cells (AID 743288). Also: nearly all actives have a fitted effect of over 50% in size. Also: potency is read from the fitted curve at half-maximal effect. As to max response: % is scaled to controls: 0 for no effect and ±100 for the full control effect. Conditions: ATP luminescence (CellTiter-Glo), 18 h; max response: stronger effect = lower value. In outline:
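Viable-cell counts were inferred from luciferase-based ATP content in HEK293 cells seeded at 2,000/well, pre-incubated ≥5 h, then dosed with DMSO-solubilised compounds for 18 h at 37 C.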

The nature of assay [10]: qHTS assay for cell viability of the p53RE-bla HCT-116 cell line (AID 743292). Also: % is scaled to controls: 0 for no effect and ±100 for the full control effect; nearly all actives have a fitted effect of over 55% in size. In outline: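 HCT-116 p53RE-bla cells seeded 4,000/well; 5 h at 37 C; compound (DMSO) added; 16 h at 37 C; CellTiter-Glo added, 30 min RT; luminescence read.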
The target in assay [11] is Hexokinase-4 (Homo sapiens) + Glucokinase regulatory protein (Homo sapiens) (UniProt P35557+Q14397). Description: qHTS assay for inhibitors of recombinant human GCK-GKRP interaction: HTRF assay (AID 743207).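 Also: 0% = DMSO with GCK present and -100% = DMSO wells lacking GCK.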 In outline:
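5 nM GST-GCK + 5 nM FLAG-GKRP + 2 uM S6P, pH 7.1 buffer (25 mM Hepes, 2 mM MgCl2, 25 mM KCl, 1 mM DTT, Tween/BSA); pin-transferred cpd; anti-FLAG XL665/anti-GST K; 60 min RT; HTRF.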

Values joined by “and” are separate entries in the source; they are usually repeats but may differ in a detail not shown here. Identical values can stand only once. Results filed as inconclusive are left out. Active and inactive are the calls of the source. Unless noted, calls follow the shape of the dose curve; as a rule, active = well fitted curve in the direction sought with a large enough effect; inconclusive = small, poorly fitted or top-dose-only effect, or another doubt; inactive = no such curve, though single readings can be large; an effect the other way counts as inactive or inconclusive.

Chain of Hexokinase-4 (Homo sapiens) + Glucokinase regulatory protein (Homo sapiens) (P35557 whole entry, looked up): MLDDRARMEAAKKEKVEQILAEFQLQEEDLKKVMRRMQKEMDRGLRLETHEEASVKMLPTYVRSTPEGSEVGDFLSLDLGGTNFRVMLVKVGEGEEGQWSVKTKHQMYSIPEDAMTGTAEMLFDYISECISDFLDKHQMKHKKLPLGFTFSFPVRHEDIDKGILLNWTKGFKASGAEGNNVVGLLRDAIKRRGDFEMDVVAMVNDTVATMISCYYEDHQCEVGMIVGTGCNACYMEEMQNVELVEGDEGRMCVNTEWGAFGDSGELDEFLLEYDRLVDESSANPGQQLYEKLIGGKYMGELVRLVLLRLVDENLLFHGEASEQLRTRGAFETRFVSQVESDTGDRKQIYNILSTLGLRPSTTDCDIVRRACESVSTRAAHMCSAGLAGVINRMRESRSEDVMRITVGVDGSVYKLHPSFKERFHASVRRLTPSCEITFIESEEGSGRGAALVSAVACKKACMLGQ
Chain of Hexokinase-4 (Homo sapiens) + Glucokinase regulatory protein (Homo sapiens) (Q14397 whole entry, looked up): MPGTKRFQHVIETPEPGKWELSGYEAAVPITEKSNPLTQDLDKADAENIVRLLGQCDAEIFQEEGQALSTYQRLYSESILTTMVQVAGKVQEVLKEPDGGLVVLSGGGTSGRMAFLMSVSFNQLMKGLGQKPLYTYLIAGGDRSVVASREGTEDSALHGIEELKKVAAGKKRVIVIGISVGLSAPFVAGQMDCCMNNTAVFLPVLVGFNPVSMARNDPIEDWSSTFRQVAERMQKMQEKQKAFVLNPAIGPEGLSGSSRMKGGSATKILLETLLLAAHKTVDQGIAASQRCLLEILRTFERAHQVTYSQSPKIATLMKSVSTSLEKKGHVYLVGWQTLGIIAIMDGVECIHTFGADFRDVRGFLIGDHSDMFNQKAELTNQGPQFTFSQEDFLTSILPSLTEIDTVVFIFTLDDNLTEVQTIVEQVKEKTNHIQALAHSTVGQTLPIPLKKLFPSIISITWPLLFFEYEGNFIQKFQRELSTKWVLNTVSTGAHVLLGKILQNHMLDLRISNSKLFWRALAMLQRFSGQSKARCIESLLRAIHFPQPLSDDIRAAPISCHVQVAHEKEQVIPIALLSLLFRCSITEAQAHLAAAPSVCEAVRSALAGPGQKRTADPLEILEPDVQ

Regarding `COc1ccc2c3c1O[C@H]1[C@@H](O)C=C[C@H]4[C@@H](C2)NCC[C@@]341`, the max response in [1] was -9% (inactive). Further, the Potency result in [2] is “inactive”.

On to `C[N+]1(C)CCCCC1COC(=O)C(O)(c1ccccc1)c1ccccc1` (stereo unspecified), for which the max response in assay [1] is -10.4% (inactive). Further, the Potency entry in [2] was “inactive”.

For the compound `CCN(CC)CCO[C@H]1CC[C@@]2(C)C(=CC[C@@H]3[C@@H]2CC[C@]2(C)C(=O)CC[C@@H]32)C1`, the max response in [1] was -4.56% (inactive). The Potency result in assay [2] was “inactive”.

As to `CCC/C=C/C=C/C(=O)O[C@H]1/C(=C/C(=O)OC)C[C@H]2C[C@H]([C@@H](C)O)OC(=O)C[C@H](O)C[C@@H]3C[C@H](OC(C)=O)C(C)(C)[C@](O)(C[C@@H]4C/C(=C/C(=O)OC)C[C@H](/C=C/C(C)(C)[C@]1(O)O2)O4)O3`, in [1], the max response was -10.9% (inactive). The Potency entry in assay [2] is “inactive”.

For `O=C1OC2(c3cc(Br)c(O)cc3Oc3c2cc(Br)c(O)[c]3[Hg])c2ccccc21` (stereo unspecified), the max response in [1] is -1.46% (inactive). Also, in assay [2], the Potency entry was “inactive”.

Turning to `CCC(N)Cc1c[nH]c2ccccc12` (stereo unspecified), the max response in assay [1] is 2.35% (inactive) and -8.43% (inactive). Moreover, the Potency entry in [2] was “inactive”.

With `COc1cc2c(cc1OC)[C@@]13CCN4CC5=CCO[C@H]6CC(=O)N2[C@H]1[C@H]6[C@H]5C[C@H]43`, in assay [1], the max response was 18.6% (inactive). Besides, the Potency result in assay [2] was “inactive”.

Regarding `CCOC(=O)/C=C(C)/C=C/C[C@@H](C)CCCC(C)C`, in assay [1], the max response was 10.1% (inactive). In addition, the Potency entry in assay [2] was “inactive”.

In the case of `CCC(=O)O[C@@](Cc1ccccc1)(c1ccccc1)[C@@H](C)CN(C)C`, in [1], the max response is 5.87% (inactive). Besides, the Potency result in assay [2] is “inactive”.

With `Oc1ccc2c3c1O[C@H]1[C@@H](O)CC[C@@]4(O)[C@@H](C2)N(CC2CCC2)CC[C@]314`, the max response in assay [1] is 2.47% (inactive). Besides, the Potency result in assay [2] is “inactive”.

As for `CC[C@H]1[C@@H]2C[C@H]3[C@@H]4N(C)c5ccccc5[C@]45C[C@@H](C2[C@H]5O)N3[C@@H]1O` (stereo partly specified), the max response in assay [1] is 7.56% (inactive). Also, in assay [2], the Potency result is “inactive”.

Turning to `CC(=O)OCC(=O)[C@H]1CC[C@H]2[C@@H]3CC[C@H]4C[C@H](O)CC[C@]4(C)[C@H]3C(=O)C[C@]12C`, the max response in assay [1] was 11.4% (inactive). Besides, the Potency entry in assay [2] is “inactive”.

Consider `CCNCC(O)c1cccc(O)c1` (stereo unspecified), for which the max response in [1] is -3.84% (inactive). The Potency result in assay [2] was “inactive”.

`CC[N+](C)(CC)CCOC(=O)C(O)(c1ccccc1)c1ccccc1`: the max response in assay [1] was 11.5% (inactive). The Potency result in [2] is “inactive”.

`c1ccc2sc(SNC3CCCCC3)nc2c1`: the max response in assay [1] was 27.5% (inactive). In assay [2], the Potency result is “inactive”.

Turning to `C/C(=C\c1csc(C)n1)[C@@H]1C[C@@H]2O[C@]2(C)CCC[C@H](C)[C@H](O)[C@@H](C)C(=O)C(C)(C)[C@@H](O)CC(=O)O1`, in assay [1], the max response is 12.6% (inactive). The remaining parasite growth % (stronger effect = lower value) in assay [3] is 11%. The compound further returned an activity, percent of control in [4] of 13%. The compound further gave a remaining proliferation (% of control), lower = more inhibition in [5] of 14.1%. The Potency entry in assay [2] was “inactive”.

With `O=C1C=C2C=C[C@@H]3C[C@@]2(O1)[C@H]1CCCCN31`, in assay [1], the Potency is 7.08 µM (active).

Turning to `O=C1CCO1`, the Potency result in assay [6], in [7] and in assay [10] was “inactive” throughout. Moreover, the max response is 5.4% (inactive) in assay [8] and 5.83% (inactive) in [9].

Regarding `CCNC1(c2cccs2)CCCCC1=O` (stereo unspecified), the max response in assay [1] is -0.213% (inactive). In addition, the Potency result in assay [2] was “inactive”.

On to `O=CC=O`, for which the Potency entry in assay [6], in assay [7] and in assay [10] was “inactive” throughout. The max response in [8] was 0.354% (inactive); in assay [1] it was 1.75% (inactive); in assay [9], -6.19% (inactive).

For the compound `[Cl-].[Cl-].[Hg+2]`, the Potency in assay [6] was 21.1 µM (active); in assay [7], 1.68 µM (active); in [9], 44.7 µM (active). For the same compound, the max response in [8] was -13.5% (inactive). In addition, the Potency entry in assay [10] is “inactive”.

On to `CCNC(C)Cc1cccc(C(F)(F)F)c1` (stereo unspecified), for which, in assay [1], the max response is 22.8% (inactive). Besides, the Potency entry in [2] was “inactive”.

Consider `c1csc(C2(N3CCCCC3)CCCCC2)c1`, for which, in assay [1], the max response is -3.82% (inactive). Also, the Potency entry in assay [2] was “inactive”.

Regarding `CC(C)CC(NP(=O)(O)O[C@@H]1O[C@@H](C)[C@H](O)[C@@H](O)[C@H]1O)C(=O)NC(Cc1c[nH]c2ccccc12)C(=O)O` (stereo partly specified), the outcome in [11] was inactive.

Regarding `O=C1C[C@@H]2OCC=C3CN4CC[C@]56c7ccccc7N1[C@H]5[C@H]2[C@H]3C[C@H]46` (tested in a mixture with another compound), in assay [1], the max response is 12.7% (inactive) and 17.6% (inactive). Besides, the Potency result in [2] was “inactive”.

Turning to `CC1(C)[C@H](C=C(Cl)Cl)[C@H]1C(=O)OCc1c(F)c(F)cc(F)c1F`, the max response in [1] was 0.31% (inactive). Moreover, in [2], the Potency result was “inactive”.

Regarding `O=C(CS(=O)C(c1ccccc1)c1ccccc1)NO` (stereo unspecified), in [1], the max response was -0.968% (inactive). The Potency result in [2] is “inactive”.

For `COC([CH2][Hg])CNC(=O)c1ccccc1OCC(=O)O` (stereo unspecified), in [1], the max response is 2.8% (inactive). Also, in [2], the Potency result was “inactive”.

For `CC(C)(O)[C@@H]1[C@H]2OC(=O)[C@@H]1[C@]1(O)C[C@H]3O[C@]34C(=O)O[C@H]2[C@]14C`, the max response in [1] is -7.5% (inactive) and 15.4% (inactive). Moreover, the Potency result in [2] was “inactive”.

Consider `C[C@H]1CC[C@]2(NC1)O[C@H]1C[C@H]3[C@@H]4CC[C@H]5C[C@@H](O[C@@H]6O[C@H](CO)[C@H](O[C@@H]7O[C@H](CO)[C@@H](O)[C@H](O[C@@H]8OC[C@@H](O)[C@H](O)[C@H]8O)[C@H]7O[C@@H]7O[C@H](CO)[C@@H](O)[C@H](O)[C@H]7O)[C@H](O)[C@H]6O)CC[C@]5(C)[C@H]4CC[C@]3(C)[C@H]1[C@@H]2C`, for which the max response in [1] is 6.32% (inactive). In addition, in [2], the Potency was 12.6 µM (active).

Values taken from PubChem BioAssay (NCATS).
